# Compounds with a hit are over-represented: about 7.3% of the library has one in this group of screens.
# NPC1 prom act = activates the NPC1 promoter | Huh7 NPC1 promoter luciferase reporter, 24 h | Potency, µM (series often up to 9.22 µM), for the others: at the highest dose activation, hits mostly activators | 2.4% of 320,000 active | AID 485313; also: % of control where 0% means no effect; nearly all actives have a fitted effect of over 60% in size
#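 In 1536-well qHTS, Huh7 cells harboring an NPC1 promoter–luciferase construct received compound for 24 h; activation was quantified by luminescence following luciferase reagent addition.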
# Luc counter = Kinase-Glo luciferase inhibition (counter-screen). Potency, µM (top dose mostly 38.3 µM), inactives show at the highest dose activity change, negative = inhibition, hits mostly inhibitors. Kinase-Glo luciferase, ATP luminescence, 8 min. Q27757. AID 1379. 0.28% of 200,000 active; also: % is scaled to controls: 0 for no effect and ±100 for the full control effect; nearly all actives have a fitted effect of over 60% in size
#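 Compound is pinned into ATP-containing buffer (10 uM ATP, imidazole pH 7.2, 7 mM MgCl2). Kinase-Glo luciferase reagent is then added. Light output is recorded following an 8-min room-temperature incubation.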
# ELG1 genotox = genotoxicity induction in ELG1-luciferase HEK293T cells; Potency, µM (series often up to 46 µM), for the others: at the top dose activity change, positive = activation, actives largely listed as activators; HEK293T ELG1-luciferase reporter, luminescence, 16 h; 1.3% of 330,000 active; also: % of control where 0% means no effect; nearly all actives have a fitted effect of over 60% in size
#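 HEK293T cells expressing luciferase-tagged ELG1 were exposed to compound or DMSO vehicle for 16 hr at 37 °C and 5% CO2. Luciferase activity was then measured with ONE-Glo after 30 min at room temperature.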
# FLuc counter = firefly luciferase modulation, counter-screen for miR-21 project. purified FLuc, Km substrates, luminescence inhibition. Potency, µM (highest dose often 57.5 µM), inactives show at the highest dose activity change, negative = inhibition, hits mostly inhibitors. 6.9% of 360,000 active. AID 588342;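 also: plate controls were vehicle for no effect and reference inhibitor for full effect; nearly all actives have a fitted effect of over 55% in size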
# Target sequence (P08659 whole entry, looked up): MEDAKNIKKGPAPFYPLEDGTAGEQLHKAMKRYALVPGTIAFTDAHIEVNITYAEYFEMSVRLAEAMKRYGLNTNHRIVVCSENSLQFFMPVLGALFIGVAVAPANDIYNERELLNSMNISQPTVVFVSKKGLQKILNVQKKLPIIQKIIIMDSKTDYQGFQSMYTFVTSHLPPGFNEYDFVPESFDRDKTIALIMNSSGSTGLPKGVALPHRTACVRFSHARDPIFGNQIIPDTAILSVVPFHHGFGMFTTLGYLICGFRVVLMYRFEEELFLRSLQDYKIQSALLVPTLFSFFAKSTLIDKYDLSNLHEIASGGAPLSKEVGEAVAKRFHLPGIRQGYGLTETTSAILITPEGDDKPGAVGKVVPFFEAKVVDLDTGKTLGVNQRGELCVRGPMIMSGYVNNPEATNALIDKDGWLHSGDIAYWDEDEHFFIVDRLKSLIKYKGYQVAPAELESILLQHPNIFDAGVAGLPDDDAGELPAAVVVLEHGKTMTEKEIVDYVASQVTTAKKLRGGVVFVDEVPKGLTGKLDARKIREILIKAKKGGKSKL
#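 Purified P. pyralis luciferase (10nM final) with 10uM D-luciferin and 10uM ATP (Km levels) in 50mM Tris acetate pH 7.5, 10mM Mg acetate, 0.01% Tween-20, 0.05% BSA; qHTS 6-point titration, ~60 µM downward; luminescence read.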
# Rab9 promoter act = activators of Rab9 promoter | Huh7 Rab9 promoter-luciferase reporter, luminescence, 24 h | Potency, µM (doses to about 9.22 µM), without a hit: at the highest dose activation, negative = inhibition, actives largely listed as activators | 2.8% of 320,000 active; also: % of control where 0% means no effect; nearly all actives have a fitted effect of over 60% in size
#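 Cell-based reporter: Huh7 stable for Rab9 promoter-driven luciferase, plated in reduced-serum medium with 10% FBS at 1500 cells/well, compound-treated 24 h at 37 °C, luminescence read after 10 min reagent.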
# SMN2 splice up = SMN2 splice variant enhancement. Potency, µM (highest dose often 46.1 µM), without a hit: top-dose activity change, positive = activation, hits mostly activators. 2.8% of 210,000 active. AID 1458. HEK293 SMN2-luciferase splicing reporter, luminescence, 30-36 h; also: % of control where 0% means no effect; nearly all actives have a fitted effect of over 55% in size
#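 HEK293 cells carry an SMN2 […]–luciferase reporter in which exon 7 inclusion puts luciferase in frame. Cells were plated 10-12 h before compound addition, then incubated 30-36 h at 37C. ONE-Glo luminescence was read; sodium butyrate at 4.5 mM final served as control.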
# Active calls of the source: *; ? = inconclusive; / = no result shown; [ ] = another dose, or the depositor's remark. Calls follow the shape of the dose curve; as a rule, active = well fitted curve in the direction sought with a large enough effect; inconclusive = small, poorly fitted or top-dose-only effect, or another doubt; inactive = no such curve, though single readings can be large; an effect the other way counts as inactive or inconclusive. Potency is read from the fitted curve at half-maximal effect.
SMILES,NPC1 prom act,Luc counter,ELG1 genotox,FLuc counter,Rab9 promoter act,SMN2 splice up
CCOc1ccc(-c2nnc(SCC(=O)Oc3ccccc3)o2)cc1,/,/,/,-6.3%,/,/
Fc1ccc(OCc2cc(-c3ccccc3)no2)cc1,2.82µM*,/,20.6µM*,5.36µM*,3.16µM*,/
c1ccc(COc2ccc(Nc3ncnc4nc[nH]c34)cc2)cc1,?,-6.5%,?,10.7µM*,?,0.1%
Fc1ccc(/C=N/Nc2cc(N3CCOCC3)ncn2)cc1,?,/,16.6%,?,?,/
COc1ccc(-n2nc([N+](=O)[O-])c(=NCc3ccco3)n2O)cc1,3.55µM*,/,?,?,1.41µM*,/
CC(C)=NNc1nc2sc3c(c2c(=O)[nH]1)CC(C)(C)OC3,0.7%,-3.2%,0.1%,15.1µM*,-4.4%,-0.3%
Cc1ccc(CCNS(=O)(=O)c2ccc3c(c2)CCN3C(=O)CCC(=O)O)cc1,/,/,/,3.3%,/,26.5%
C/C(=N\NC(=O)c1ccc2c(c1)OCCO2)c1ccccc1,?,/,0.326µM*,0.379µM*,2.9%,/
COc1ccc(C(=O)Nn2c(SCC(=O)c3ccc(Cl)cc3)nc3ccccc3c2=O)cc1,0.447µM*,-21.2%,?,4.78µM*,0.501µM*,-88.0%
CCCc1ccc(-c2cc(C(=O)N3CCN(c4ccccn4)CC3)c3ccccc3n2)cc1,?,/,?,0.107µM*,?,/
Clc1ccc(Cn2nnc(-c3ccc(N4CCOCC4)cc3)n2)cc1,8.4%,/,7.3%,?,-0.1%,/
O=C(Nc1ccc(N2CCOCC2)c(Cl)c1)c1cccc(F)c1,1.12µM*,-4.2%,2.31µM*,4.26µM*,1.58µM*,10µM*
O=C(NC1=NCCS1)Nc1ccccc1,1.41µM*,-28.8%,?,9.53µM*,1.41µM*,10µM*
O=[N+]([O-])c1ccc(NN=C2c3ccccc3Cc3ccccc32)c([N+](=O)[O-])c1,/,-0.6%[7.66 µM],/,/,/,-3.6%[9.22 µM]
Cc1ccc(Cl)c2c1=NC(=O)C=2c1[nH]c(=S)[nH]c1O,1.5%,-25.2%,-8.5%,19µM*,-1.2%,28.9%
CCCC1c2c(ccc3ccccc23)Oc2ccc3ccccc3c21,/,-3.6%[7.66 µM],/,/,/,-14.4%[9.22 µM]
COc1ccc(-n2nc(C(=O)NCC(=O)N3CCN(Cc4ccccc4)CC3)c3ccccc3c2=O)c(OC)c1,-0.1%,/,0.6%,?,-0.3%,/
O=C(CCCOc1ccc(Cl)cc1)N1CCCCC1,27.1%,3.9%,20.6µM*,-26.0%,3.55µM*,/
COc1ccc(Cn2c(SCc3ccc(C(=O)NC4CCCCC4)cc3)nc3cccnc32)cc1,/,/,/,-1.9%,/,/
O=c1cc(-c2ccccc2)nc2cc(-c3ccc(F)cc3)[nH]n12,/,/,/,?,/,10.3%
C=CCn1c(-c2ccc(C)cc2)nc2ccccc21,10.6%,5.5%,?,10.7µM*,17.7%,-21.6%
Clc1ccc(OCc2cc(-c3ccccc3)no2)c(Cl)c1,0.501µM*,-6.5%,?,0.379µM*,0.631µM*,0.501µM*
N=c1oc2cc(O)ccc2cc1C(=O)Nc1ccc(F)cc1,?,/,?,2.69µM*,3.55µM*,/
CC(C)C[C@H](NC(=O)C1OC1C(=O)O)C(=O)NCCCCN=C(N)N (stereo partly specified),1.7%[46.1 µM],-9.3%,/,/,-4.1%[46.1 µM],9.2%
CCN(CC)C(=O)c1ccc(COc2ccccc2Cl)cc1,3.7%,5.7%,?,?,-0.4%,-40.4%
SMILES,NPC1 prom act,Luc counter,ELG1 genotox,FLuc counter,Rab9 promoter act,SMN2 splice up
Cc1ccc(NC(=O)C(C)Sc2nc(-c3ccccc3)c(C#N)c(=O)[nH]2)c(C)c1 (stereo unspecified),/,/,/,12µM*,/,/
CCc1ccc(NC(=O)c2sc3nc4n(c(=O)c3c2C)CCC4)cc1,27.8%,/,8.9%,15.1µM*,?,/
O=[N+]([O-])c1cccnc1NCCNc1ncc(C(F)(F)F)cc1Cl,3.55µM*,-1.7%,?,10.7µM*,2.24µM*,12.6µM*
Nc1nc2ccc([N+](=O)[O-])cc2[nH]1,-3.9%,/,-10.6%,0.2%,-0.5%,/
O=C1/C(=C/c2ccccc2Cl)SC(=S)N1CCC(=O)N1CCCCC1CCO (stereo unspecified),-8.5%,/,-8.4%,?,-4.6%,/
FC(F)(F)c1cc(CO[C@H]2CCCN[C@H]2c2ccccc2)cc(C(F)(F)F)c1,/,-2.8%,/,/,/,-42.7%
O=C(Nc1ccc(F)cc1)c1cccc2ccccc12,20.3%,/,6.9%,?,3.2%,/
Cc1ccc2sc(NNC(=O)C3COc4ccccc4O3)nc2c1C (stereo unspecified),-1.4%,0.6%,-2.4%,0.3%,1.8%,10µM*
Cc1ccc(N=Nc2ccc(N)cc2C)c(S(N)(=O)=O)c1,?,-2.5%[7.66 µM],?,10.7µM*,2.82µM*,3.4%[9.22 µM]
O=C(CSc1ccc(Cl)cc1)Nc1cccc(-c2nc3ccccc3[nH]2)c1,16.5%,1.3%,19.7%,-6.7%,?,2.82µM*
Cc1ccc(F)cc1NC(=O)c1ccc(OCC2CCCO2)cc1 (stereo unspecified),/,/,12.1%,/,/,/
Cc1cc(C)c2oc(-c3ccc(Cl)c(NC(=O)c4ccc(C#N)cc4F)c3)nc2c1,-3.9%,-4.4%,8.9%,16.9µM*,-15.6%,?
COc1cc(OC)c(NC(=O)Cn2c(=O)cc(C(F)(F)F)c3c(C)nn(C)c32)cc1Cl,/,/,/,0.2%,/,/
O=C(O)Cn1nc(N2CCN(c3ccccc3)CC2)ccc1=O,/,/,/,3.8%,/,8.2%
CCn1c(/C=C/c2ccccc2[N+](=O)[O-])nc2ccccc2c1=O,-3.1%,3.9%,2.8%,?,2.0%,-20.4%
Clc1ccc(-n2nnc(-c3nccs3)n2)cc1Cl,1.58µM*,/,5.17µM*,1.9µM*,0.891µM*,/
CC(C)N(C)C1CCN(S(=O)(=O)c2ccc3[nH]c(=O)ccc3c2)CC1,/,/,/,-1.5%,/,/
O=C(/C=C/Nc1ccc(Br)cc1F)c1ccco1,1.12µM*,12.6µM*,0.326µM*,0.239µM*,0.708µM*,1.12µM*
COc1ccc(C2=NOC(Cn3nc(C(=O)O)cc3-c3ccccc3)C2)cc1 (stereo unspecified),-0.7%,/,-1.8%,0.1%,0.3%,/
CCOc1ccc(-c2ccc(CO)o2)cc1N,/,/,/,15.1µM*,/,/
CC(=O)c1cccc(OCc2cc(C(=O)N(C)CCC3CCOCC3)no2)c1,26.1%,/,15.3%,16.9µM*,?,/
CC(C)N(Cc1ccccc1)C(=O)CN1C(=O)CSc2ccc(S(=O)(=O)N3CCCC3)cc21,/,/,/,-6.2%,/,/
CCOC(=O)c1c(C)[nH]c(CCC(=O)Nc2ccc(N(CC)CC)cc2C)c1C,/,/,/,-7.8%,/,/

# Compound activity (PubChem BioAssay)
